# In the supplement of paper PMC10338343:
# ± gives the standard deviation.
# Tested on: MILI (PIWIL2) piRISC loaded with piRNA #1 (26 nt)
# Assay: pre-steady-state target cleavage rate (min^-1); guide: piRNA #1 5'p-UGAGGUAGUAGGUUGUAUAGUAUCCA; MIWI and MILI are mouse PIWI proteins and EfPiwi is from a freshwater sponge; tags in brackets are library labels; higher = faster piRNA-guided slicing of the target
# Conditions: auxiliary factor: 500 nM mouse GTSF1
# Summary of the method: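 With or without 500 nM GTSF1 partner protein, 1 nM active affinity-purified piRISC carrying one synthetic guide was mixed with 0.1 nM transcribed, DNA-blocked target RNA library in HEPES–potassium acetate buffer at 33 °C for 0–8 or 0–960 min. Uncleaved targets were sequenced and normalised to depth and to weakly complementary targets, three trials were pooled, and k3 was capped at 0.0001 min^-1. The pre-steady-state cleavage rate came from a burst-and-steady-state fit.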
row,Sequence,pre-steady-state target cleavage rate
1,GGAGAGGAUACUAUACAAGCUACAACCUCA,0.0872 ± 0.017
2,GGAGACCUAUGAAUACAACGUACUUCCUCA,0.00328 ± 0.0027
3,GGAGACCUAUGAAUACAACCUACUACCACA,0.00626 ± 0.0028
4,GGAGACCUAUGAAUACAACCUACUACCUGA,0.00268 ± 0.0026
5,GGAGACCUUACAAUACUACCUACUACCUCA,0.114 ± 0.013
6,GGAGACCUAUGAAUACAAGCUACUACCACA,0.0366 ± 0.0055
7,GGAGACCUUACUAUACUUCCUACUACCUCA,0.127 ± 0.011
8,GGAGACCUAUGAAUACAAGCUACAACCUCA,0.018 ± 0.0032
9,GGAGACCUUACUAAUGAACCUACUACCUCA,0.00805 ± 0.0017
10,GGAGAGGAUACUAUACAAGGAACUACCUCA,0.00442 ± 0.002
11,GGAGACCAUACUAUAGAACCUACUACCUGA,0.00906 ± 0.0046
12,GGAGACCUAUGUUAUCAACCUACUACCUCA,0.0125 ± 0.0029
13,GGAGUGGAAACUAUACAACCUACUACCUCA,0.225 ± 0.02
14,GGAGACCUAUGUAUACAUGCUACUACCUCA,0.0469 ± 0.007
15,GGAGACCUAUCUAAACAACGUACUACCUCA,0.00647 ± 0.0027
16,GGAGACCUAACUAUACUACCUUCUACCUCA,0.00544 ± 0.0042
17,GGAGACCAUAGUAUACAACCUACUACCACA,0.133 ± 0.015
18,GGAGACCUAUGAUAACAACCUACUACCUGCA,0.00443 ± 0.0033
19,GGAGACCUAUGUAUACAACCUACUUCCACA,0.0135 ± 0.0034
20,GGAGACCUAUGAUUACAUCCUACUACCACA,0.0105 ± 0.0035
21,GGAGACCUAUGAUUACAUCCUACAACCUCA,0.00871 ± 0.0027
22,GGAGACCUAUGAAUACAAGCUACUACGUCA,0.0102 ± 0.003
23,GGAGACCUAACUAUACUACCUACUACCACA,0.0974 ± 0.017
24,GGAGACCUAUGAUAUGUUCCUACAAGCUCA,< 0.0001
